Laboratory results reported in PubChem BioAssay AID1159580 (chemical genetic matrix, 2015).
The campaign covered roughly 5,500 compounds. About 2,000 (36%) were called active. About 18% were inconclusive and are not listed. Rule as the data show it: active = normalized growth mostly below about 0.91 (no sharp cut-off); inconclusive = no clear call, values can overlap the other calls; inactive = mostly above about 0.92. The list shows a part of the results.

Assay: chemical genetic growth profiling, strain panel (AID 1159580);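 also: tested at 20 µM; growth read once vehicle control cultures reached saturation at 30 °C; 1 = growth at the plate median or of vehicle wells; lower values mean less growth of the strain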
Details: growth OD

Measured: normalized growth

O=c1[nH]c(=O)n(C2C[C@@H](O)[C@@H](CO)O2)cc1F (stereo partly drawn)
inactive: S. cerevisiae deletion strains, locus YJR066W, strain TOR1, hits give low values 0.932 | S. cerevisiae deletion strains, locus YKL009W, strain mrt4, hits give low values 1.04 | S. cerevisiae deletion strains, locus YKL068W, hits give low values 1 | S. cerevisiae deletion strains, locus YKL085W, strain MDH1 (second series), hits give low values 0.996 | S. cerevisiae deletion strains, locus YKL085W, strain MDH1, hits give low values 0.996 | S. cerevisiae deletion strains, locus YKL160W, strain elf1, hits give low values 1 | S. cerevisiae deletion strains, locus YKR001C, strain vps1, hits give low values 1.01 | S. cerevisiae deletion strains, locus YKR026C, strain gcn3, hits give low values 0.978 | S. cerevisiae deletion strains, locus YKR091W, strain srl3, hits give low values 0.995 | S. cerevisiae deletion strains, locus YLL001W, strain dnm1, hits give low values 0.992 | S. cerevisiae deletion strains, locus YLL026W, hits give low values 0.985 | S. cerevisiae deletion strains, locus YLL041C, strain sdh2, hits give low values 0.984 | S. cerevisiae deletion strains, locus YLR027C, strain aat2, hits give low values 0.994 | S. cerevisiae deletion strains, locus YLR039C, strain RIC1, hits give low values 1.04 | S. cerevisiae deletion strains, locus YLR058C, strain SHM2, hits give low values 1.02 | S. cerevisiae deletion strains, locus YLR102C, strain apc9, hits give low values 1.01 | S. cerevisiae deletion strains, locus YLR113W, strain HOG1, hits give low values 0.986 | S. cerevisiae deletion strains, locus YLR221C, strain rsa3, hits give low values 1.01 | S. cerevisiae deletion strains, locus YLR258W, strain gsy2, hits give low values 1.01 | S. cerevisiae deletion strains, locus YLR262C, strain YPT6 (second series), hits give low values 1.02 | S. cerevisiae deletion strains, locus YLR262C, strain YPT6, hits give low values 1.04 | S. cerevisiae deletion strains, locus YLR268W, strain sec22, hits give low values 1.03 | S. cerevisiae deletion strains, locus YLR320W, strain mms22, hits give low values 1.01 | S. cerevisiae deletion strains, locus YLR330W, strain CHS5, hits give low values 1.01 | S. cerevisiae deletion strains, locus YLR342W, strain FKS1 (second series), hits give low values 1.02 | S. cerevisiae deletion strains, locus YLR342W, strain FKS1, hits give low values 1.01 | S. cerevisiae deletion strains, locus YLR357W, strain rsc2, hits give low values 0.974 | S. cerevisiae deletion strains, locus YLR370C, strain arc18, hits give low values 1 | S. cerevisiae deletion strains, locus YLR371W, strain rom2, hits give low values 1.02 | S. cerevisiae deletion strains, locus YLR384C, strain iki3, hits give low values 0.982 | S. cerevisiae deletion strains, locus YLR418C, strain cdc73, hits give low values 1.02 | S. cerevisiae deletion strains, locus YML016C, strain PPZ1, hits give low values 1.01 | S. cerevisiae deletion strains, locus YML032C, strain rad52, hits give low values 1 | S. cerevisiae deletion strains, locus YML120C, strain ndi1, hits give low values 0.984 | S. cerevisiae deletion strains, locus YML124C, strain tub3, hits give low values 1.01 | S. cerevisiae deletion strains, locus YMR058W, strain fet3, hits give low values 0.986 | S. cerevisiae deletion strains, locus YMR078C, strain ctf18, hits give low values 1.01 | S. cerevisiae deletion strains, locus YMR125W, strain sto1, hits give low values 0.985 | S. cerevisiae deletion strains, locus YMR129W, hits give low values 0.999 | S. cerevisiae deletion strains, locus YMR205C, strain PFK2, hits give low values 1.01 | S. cerevisiae deletion strains, locus YMR223W, strain ubp8, hits give low values 1 | S. cerevisiae deletion strains, locus YMR231W, strain pep5, hits give low values 1.01 | S. cerevisiae deletion strains, locus YMR263W, strain SAP30, hits give low values 1.05 | S. cerevisiae deletion strains, locus YMR307W, strain GAS1, hits give low values 1.05 | S. cerevisiae deletion strains, locus YNL067W, strain RPL9B, hits give low values 1.06 | S. cerevisiae deletion strains, locus YNL071W, strain lat1, hits give low values 0.993 | S. cerevisiae deletion strains, locus YNL153C, strain GIM3, hits give low values 1.04 | S. cerevisiae deletion strains, locus YNL183C, strain NPR1, hits give low values 0.93 | S. cerevisiae deletion strains, locus YNL209W, strain ssb2, hits give low values 0.987 | S. cerevisiae deletion strains, locus YNL233W, strain BNI4, hits give low values 1.05 | S. cerevisiae deletion strains, locus YNL248C, strain rpa49, hits give low values 0.973 | S. cerevisiae deletion strains, locus YNL250W, strain rad50, hits give low values 1 | S. cerevisiae deletion strains, locus YNL271C, strain bni1, hits give low values 1.01 | S. cerevisiae deletion strains, locus YNL298W, strain CLA4, hits give low values 0.996 | S. cerevisiae deletion strains, locus YNL307C, strain MCK1, hits give low values 1.02 | S. cerevisiae deletion strains, locus YNL322C, strain KRE1 (second series), hits give low values 0.999 | S. cerevisiae deletion strains, locus YNL322C, strain KRE1, hits give low values 1 | S. cerevisiae deletion strains, locus YNR049C, strain mso1, hits give low values 0.982 | S. cerevisiae deletion strains, locus YNR052C, strain pop2, hits give low values 1.01 | S. cerevisiae deletion strains, locus YOL012C, strain htz1 1.63 | S. cerevisiae deletion strains, locus YOL147C, strain pex11, hits give low values 1.02 | S. cerevisiae deletion strains, locus YOR001W, strain rrp6, hits give low values 0.987 | S. cerevisiae deletion strains, locus YOR061W, strain CKA2, hits give low values 1.01 | S. cerevisiae deletion strains, locus YOR069W, strain VPS5, hits give low values 1.01 | S. cerevisiae deletion strains, locus YOR070C, strain gyp1, hits give low values 1.01 | S. cerevisiae deletion strains, locus YOR080W, strain dia2, hits give low values 1 | S. cerevisiae deletion strains, locus YOR083W, strain WHI5, hits give low values 1.01 | S. cerevisiae deletion strains, locus YOR106W, strain vam3, hits give low values 0.996 | S. cerevisiae deletion strains, locus YOR136W, strain idh2, hits give low values 1.02 | S. cerevisiae deletion strains, locus YOR144C, strain elg1, hits give low values 1.01 | S. cerevisiae deletion strains, locus YOR184W, strain ser1, hits give low values 1.02 | S. cerevisiae deletion strains, locus YOR231W, strain MKK1, hits give low values 0.98 | S. cerevisiae deletion strains, locus YOR265W, strain rbl2, hits give low values 1.01 | S. cerevisiae deletion strains, locus YOR270C, strain vph1, hits give low values 0.994 | S. cerevisiae deletion strains, locus YOR290C, strain snf2, hits give low values 0.989 | S. cerevisiae deletion strains, locus YOR316C, strain cot1, hits give low values 1.02 | S. cerevisiae deletion strains, locus YPL051W, strain arl3, hits give low values 1.02 | S. cerevisiae deletion strains, locus YPL078C, strain atp4, hits give low values 0.976 | S. cerevisiae deletion strains, locus YPL106C, strain sse1, hits give low values 1.01 | S. cerevisiae deletion strains, locus YPL240C, strain hsp82, hits give low values 0.987 | S. cerevisiae deletion strains, locus YPL241C, strain CIN2, hits give low values 1 | S. cerevisiae deletion strains, locus YPL256C, strain CLN2, hits give low values 0.957 | S. cerevisiae deletion strains, locus YPR119W, strain clb2, hits give low values 1.01 | S. cerevisiae deletion strains, locus YPR141C, strain kar3, hits give low values 1.01 | S. cerevisiae deletion strains, locus YPR163C, strain tif3, hits give low values 1.01 | S. cerevisiae deletion strains, locus YPR167C, strain met16, hits give low values 1.02 | S. cerevisiae deletion strains, strain wtn01, hits give low values 0.996 | S. cerevisiae strains, strain wild type, hits give low values 1.01
